Assays:
Assay in all cases: DAPPL (digital affinity profiling via proximity ligation, sequencing); 10 mM Tris-HCl pH 7.5, 50 mM NaCl, 1 mM DTT, 4% glycerol, room temperature, 30 min; GST-TFs on glutathione beads, 16-mer random dsDNA library, 0.1% formaldehyde crosslink after washing; high values mean tight binding
FEV = target: T1, FEV (Homo sapiens, UniProt Q99581 1-238); conditions: protein: recombinant; tags: N-terminal GST; dsDNA, one strand shown
T1 sequence: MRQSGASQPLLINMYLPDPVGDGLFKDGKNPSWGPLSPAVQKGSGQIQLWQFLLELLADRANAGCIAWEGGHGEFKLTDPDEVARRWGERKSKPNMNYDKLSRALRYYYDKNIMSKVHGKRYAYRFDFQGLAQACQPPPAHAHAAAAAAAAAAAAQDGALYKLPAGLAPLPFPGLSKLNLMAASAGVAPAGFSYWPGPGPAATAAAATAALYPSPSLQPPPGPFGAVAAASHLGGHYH
Method in brief: (§1)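 Binding signal is each hexamer's read frequency for a factor divided by its frequency in the tag-only sample. The factors were GST-fused human transcription factors from yeast, captured on glutathione beads, DNA-barcoded and pooled with that sample. Pools were incubated with 200 nmole of a random double-stranded 16-mer DNA library in Tris/NaCl/DTT/glycerol buffer at room temperature for 30 min, then washed, crosslinked with 0.1% formaldehyde, proximity-ligated with BsaI/T4 ligase (1 h, 37 °C), PCR-amplified and sequenced on an Illumina NextSeq500.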

ETV5 = ETV5 (Homo sapiens, UniProt P41161 1-510); conditions: protein: recombinant; tags: N-terminal GST; dsDNA, one strand shown
Method in brief: as §1

HSF1 = HSF1 (Homo sapiens, UniProt Q00613 1-529); conditions: protein: recombinant; tags: N-terminal GST; chain copies: 3; dsDNA, one strand shown
Method in brief: as §1

SPIC = target: T2, SPIC (Homo sapiens, UniProt Q8N5J4 1-248); conditions: protein: recombinant; tags: N-terminal GST; dsDNA, one strand shown
T2 sequence: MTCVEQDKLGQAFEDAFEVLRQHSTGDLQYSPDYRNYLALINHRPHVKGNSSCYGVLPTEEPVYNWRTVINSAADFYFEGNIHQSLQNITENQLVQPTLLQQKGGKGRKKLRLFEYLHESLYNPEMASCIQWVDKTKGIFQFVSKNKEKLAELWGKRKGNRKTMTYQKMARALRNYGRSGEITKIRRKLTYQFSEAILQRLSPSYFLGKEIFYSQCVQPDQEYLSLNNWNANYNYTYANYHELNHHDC
Method in brief: as §1

ELF4 = ELF4 (Homo sapiens, UniProt Q99607 1-663); conditions: protein: recombinant; tags: N-terminal GST; dsDNA, one strand shown
Method in brief: as §1

ELK4 = target: T3, ELK4 (Homo sapiens, UniProt P28324-2 1-405); conditions: protein: recombinant; tags: N-terminal GST; dsDNA, one strand shown
T3 sequence: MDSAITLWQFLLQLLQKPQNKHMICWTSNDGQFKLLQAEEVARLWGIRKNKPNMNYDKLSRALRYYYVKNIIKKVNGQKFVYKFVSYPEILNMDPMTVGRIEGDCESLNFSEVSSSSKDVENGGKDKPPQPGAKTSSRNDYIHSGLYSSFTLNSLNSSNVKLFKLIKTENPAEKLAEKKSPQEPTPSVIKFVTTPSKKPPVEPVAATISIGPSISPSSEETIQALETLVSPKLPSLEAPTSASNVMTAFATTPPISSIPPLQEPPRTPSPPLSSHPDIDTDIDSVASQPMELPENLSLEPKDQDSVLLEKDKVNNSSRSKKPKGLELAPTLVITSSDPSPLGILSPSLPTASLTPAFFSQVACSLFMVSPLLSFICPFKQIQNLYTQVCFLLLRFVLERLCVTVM
Method in brief: as §1

ETV2 = target: T4, ETV2 (Homo sapiens, UniProt O00321 1-342); conditions: protein: recombinant; tags: N-terminal GST; dsDNA, one strand shown
T4 sequence: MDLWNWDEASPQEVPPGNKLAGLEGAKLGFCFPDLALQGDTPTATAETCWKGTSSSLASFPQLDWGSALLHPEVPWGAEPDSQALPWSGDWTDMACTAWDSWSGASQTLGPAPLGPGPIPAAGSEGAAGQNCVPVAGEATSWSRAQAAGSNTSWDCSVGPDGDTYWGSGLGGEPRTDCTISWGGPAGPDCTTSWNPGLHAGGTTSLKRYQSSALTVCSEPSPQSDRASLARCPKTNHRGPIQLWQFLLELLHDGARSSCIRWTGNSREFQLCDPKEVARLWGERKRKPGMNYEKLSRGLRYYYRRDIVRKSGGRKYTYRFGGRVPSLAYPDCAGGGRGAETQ
Method in brief: as §1

ELF3 = target: T5, ELF3 (Homo sapiens, UniProt P78545 1-371); conditions: protein: recombinant; tags: N-terminal GST; dsDNA, one strand shown
T5 sequence: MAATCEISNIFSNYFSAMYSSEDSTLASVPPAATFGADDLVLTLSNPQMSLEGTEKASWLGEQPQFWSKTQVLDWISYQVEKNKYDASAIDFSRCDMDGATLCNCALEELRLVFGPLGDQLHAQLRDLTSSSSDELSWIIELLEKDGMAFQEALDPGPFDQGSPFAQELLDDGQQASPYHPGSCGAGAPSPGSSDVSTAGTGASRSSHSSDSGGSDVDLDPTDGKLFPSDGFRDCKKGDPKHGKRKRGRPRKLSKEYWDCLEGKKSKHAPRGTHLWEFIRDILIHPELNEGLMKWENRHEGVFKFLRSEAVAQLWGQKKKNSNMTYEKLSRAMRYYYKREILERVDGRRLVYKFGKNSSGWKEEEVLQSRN
Method in brief: as §1

CRX = CRX (Homo sapiens, UniProt O43186 1-299); conditions: protein: recombinant; tags: N-terminal GST; dsDNA, one strand shown
Method in brief: as §1

ETV1 = ETV1 (Homo sapiens, UniProt P50549 1-477); conditions: protein: recombinant; tags: N-terminal GST; dsDNA, one strand shown
Method in brief: as §1

ERF = target: T6, ERF (Homo sapiens, UniProt P50548 1-548); conditions: protein: recombinant; tags: N-terminal GST; dsDNA, one strand shown
T6 sequence: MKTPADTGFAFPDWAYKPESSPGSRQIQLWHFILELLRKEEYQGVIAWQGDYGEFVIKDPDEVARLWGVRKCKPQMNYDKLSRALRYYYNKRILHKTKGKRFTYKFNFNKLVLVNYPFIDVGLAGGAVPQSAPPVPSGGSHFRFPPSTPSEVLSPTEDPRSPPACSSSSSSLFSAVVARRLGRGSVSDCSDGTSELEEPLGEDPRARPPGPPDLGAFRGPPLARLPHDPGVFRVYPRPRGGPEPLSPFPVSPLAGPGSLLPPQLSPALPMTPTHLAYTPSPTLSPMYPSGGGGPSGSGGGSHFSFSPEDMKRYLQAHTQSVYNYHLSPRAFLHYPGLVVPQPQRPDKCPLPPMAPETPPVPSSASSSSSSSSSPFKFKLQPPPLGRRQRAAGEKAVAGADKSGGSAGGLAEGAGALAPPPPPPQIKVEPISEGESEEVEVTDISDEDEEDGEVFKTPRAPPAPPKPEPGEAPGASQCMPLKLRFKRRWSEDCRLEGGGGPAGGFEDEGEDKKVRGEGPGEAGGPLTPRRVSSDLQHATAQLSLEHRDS
Method in brief: as §1

ETV3L = target: T7, ETV3L (Homo sapiens, UniProt Q6ZN32 1-361); conditions: protein: recombinant; tags: N-terminal GST; dsDNA, one strand shown
T7 sequence: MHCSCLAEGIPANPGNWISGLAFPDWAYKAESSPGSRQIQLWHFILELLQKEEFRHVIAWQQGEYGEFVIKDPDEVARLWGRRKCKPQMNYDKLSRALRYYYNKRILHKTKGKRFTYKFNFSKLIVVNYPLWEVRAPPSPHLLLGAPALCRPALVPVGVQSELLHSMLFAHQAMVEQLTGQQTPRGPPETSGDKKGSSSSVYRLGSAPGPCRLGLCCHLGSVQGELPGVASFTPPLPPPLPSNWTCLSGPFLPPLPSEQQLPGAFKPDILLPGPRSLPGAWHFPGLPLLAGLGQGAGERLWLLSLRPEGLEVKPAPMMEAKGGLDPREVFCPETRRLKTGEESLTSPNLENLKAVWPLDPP
Method in brief: as §1

ETS2 = target: T8, ETS2 (Homo sapiens, UniProt P15036 1-469); conditions: protein: recombinant; tags: N-terminal GST; dsDNA, one strand shown
T8 sequence: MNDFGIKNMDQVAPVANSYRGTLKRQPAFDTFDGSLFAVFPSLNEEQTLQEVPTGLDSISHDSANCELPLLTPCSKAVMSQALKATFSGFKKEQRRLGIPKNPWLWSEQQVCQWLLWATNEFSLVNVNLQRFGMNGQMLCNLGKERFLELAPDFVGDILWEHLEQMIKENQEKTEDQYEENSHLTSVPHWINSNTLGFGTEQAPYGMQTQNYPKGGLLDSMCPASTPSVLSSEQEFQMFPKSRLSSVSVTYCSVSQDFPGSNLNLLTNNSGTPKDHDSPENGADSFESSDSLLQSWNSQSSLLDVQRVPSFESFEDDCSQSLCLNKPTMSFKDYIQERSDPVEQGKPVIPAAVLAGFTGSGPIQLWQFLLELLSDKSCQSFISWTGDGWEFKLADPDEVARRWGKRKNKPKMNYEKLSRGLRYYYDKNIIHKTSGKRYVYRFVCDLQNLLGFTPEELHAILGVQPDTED
Method in brief: as §1

SPDEF = target: T9, SPDEF (Homo sapiens, UniProt O95238 1-335); conditions: protein: recombinant; tags: N-terminal GST; dsDNA, one strand shown
T9 sequence: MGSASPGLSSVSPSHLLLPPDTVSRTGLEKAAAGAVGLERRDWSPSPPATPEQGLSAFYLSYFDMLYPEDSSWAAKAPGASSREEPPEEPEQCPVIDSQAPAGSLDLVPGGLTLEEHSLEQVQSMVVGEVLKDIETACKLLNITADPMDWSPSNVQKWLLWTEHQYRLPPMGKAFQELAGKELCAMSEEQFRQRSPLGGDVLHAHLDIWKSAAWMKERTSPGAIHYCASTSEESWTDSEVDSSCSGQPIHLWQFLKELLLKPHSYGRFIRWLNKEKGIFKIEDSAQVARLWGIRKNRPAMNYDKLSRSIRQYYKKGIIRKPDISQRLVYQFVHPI
Method in brief: as §1

ETV7 = target: T10, ETV7 (Homo sapiens, UniProt Q9Y603 1-341); conditions: protein: recombinant; tags: N-terminal GST; dsDNA, one strand shown
T10 sequence: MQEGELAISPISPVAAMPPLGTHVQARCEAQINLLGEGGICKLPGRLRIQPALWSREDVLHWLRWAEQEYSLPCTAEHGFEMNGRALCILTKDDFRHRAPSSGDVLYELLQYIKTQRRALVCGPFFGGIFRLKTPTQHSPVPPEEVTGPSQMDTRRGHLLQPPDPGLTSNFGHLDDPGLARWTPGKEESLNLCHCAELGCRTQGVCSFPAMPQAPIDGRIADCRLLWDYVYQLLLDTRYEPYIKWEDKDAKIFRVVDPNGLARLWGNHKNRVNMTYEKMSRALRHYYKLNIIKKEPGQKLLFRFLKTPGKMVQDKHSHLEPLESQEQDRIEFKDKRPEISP
Method in brief: as §1

ELF5 = target: T11, ELF5 (Homo sapiens, UniProt Q9UKW6-2 1-255); conditions: protein: recombinant; tags: N-terminal GST; dsDNA, one strand shown
T11 sequence: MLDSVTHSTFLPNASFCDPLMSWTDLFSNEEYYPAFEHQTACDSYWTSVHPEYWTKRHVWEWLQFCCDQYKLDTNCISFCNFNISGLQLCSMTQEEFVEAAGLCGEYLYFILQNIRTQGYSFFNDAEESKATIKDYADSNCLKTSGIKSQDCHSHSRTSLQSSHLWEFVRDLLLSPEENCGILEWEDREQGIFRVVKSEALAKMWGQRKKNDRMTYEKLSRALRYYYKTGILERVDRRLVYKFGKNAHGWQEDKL
Method in brief: as §1

ETV3 = target: T12, ETV3 (Homo sapiens, UniProt P41162-2 1-143); conditions: protein: recombinant; tags: N-terminal GST; dsDNA, one strand shown
T12 sequence: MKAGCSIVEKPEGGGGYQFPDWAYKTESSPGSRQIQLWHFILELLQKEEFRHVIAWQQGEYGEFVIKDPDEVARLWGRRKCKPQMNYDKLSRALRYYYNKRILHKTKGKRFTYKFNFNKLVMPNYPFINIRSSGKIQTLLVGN
Method in brief: as §1

ETV6 = ETV6 (Homo sapiens, UniProt P41212 1-452); conditions: protein: recombinant; tags: N-terminal GST; dsDNA, one strand shown
Method in brief: as §1

Sequence of ELF4 (Q99607 whole entry): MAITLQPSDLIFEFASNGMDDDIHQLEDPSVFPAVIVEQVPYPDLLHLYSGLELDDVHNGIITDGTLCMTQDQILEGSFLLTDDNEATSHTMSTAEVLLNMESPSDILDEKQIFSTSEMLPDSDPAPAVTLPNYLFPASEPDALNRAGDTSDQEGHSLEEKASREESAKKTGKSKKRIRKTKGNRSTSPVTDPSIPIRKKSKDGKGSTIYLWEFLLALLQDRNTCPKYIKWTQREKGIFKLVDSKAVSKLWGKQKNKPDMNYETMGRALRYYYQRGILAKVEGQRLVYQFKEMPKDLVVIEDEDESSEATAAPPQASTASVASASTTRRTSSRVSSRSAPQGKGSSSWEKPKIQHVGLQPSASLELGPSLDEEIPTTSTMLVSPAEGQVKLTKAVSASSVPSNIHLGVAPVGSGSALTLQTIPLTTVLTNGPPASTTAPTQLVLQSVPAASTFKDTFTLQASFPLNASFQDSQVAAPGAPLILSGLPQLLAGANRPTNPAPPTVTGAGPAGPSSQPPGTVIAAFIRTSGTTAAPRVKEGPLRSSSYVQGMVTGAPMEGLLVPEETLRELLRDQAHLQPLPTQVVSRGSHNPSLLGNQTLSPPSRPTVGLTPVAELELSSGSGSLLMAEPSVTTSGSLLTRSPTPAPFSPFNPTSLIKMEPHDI
Sequence of ETV6 (P41212 whole entry): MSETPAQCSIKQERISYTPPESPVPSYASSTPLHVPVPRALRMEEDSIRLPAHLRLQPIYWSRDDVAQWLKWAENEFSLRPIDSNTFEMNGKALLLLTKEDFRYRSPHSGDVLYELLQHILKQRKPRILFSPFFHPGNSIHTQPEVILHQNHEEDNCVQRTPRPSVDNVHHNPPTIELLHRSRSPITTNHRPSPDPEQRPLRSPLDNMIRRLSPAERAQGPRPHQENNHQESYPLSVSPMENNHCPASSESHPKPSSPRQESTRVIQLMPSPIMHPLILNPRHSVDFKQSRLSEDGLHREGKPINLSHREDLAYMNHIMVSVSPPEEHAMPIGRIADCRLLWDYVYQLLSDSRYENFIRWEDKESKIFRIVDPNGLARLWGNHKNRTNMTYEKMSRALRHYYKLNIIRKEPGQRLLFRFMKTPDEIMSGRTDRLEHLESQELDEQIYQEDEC
Sequence of CRX (O43186 whole entry): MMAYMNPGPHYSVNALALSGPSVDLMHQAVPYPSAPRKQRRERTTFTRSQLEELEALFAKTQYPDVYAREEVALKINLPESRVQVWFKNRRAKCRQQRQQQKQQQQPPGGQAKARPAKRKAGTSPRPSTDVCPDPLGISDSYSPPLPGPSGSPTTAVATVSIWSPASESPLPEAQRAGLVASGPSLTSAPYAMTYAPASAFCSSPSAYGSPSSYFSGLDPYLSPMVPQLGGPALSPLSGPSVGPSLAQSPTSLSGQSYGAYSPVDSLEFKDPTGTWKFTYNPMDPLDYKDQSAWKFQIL
Sequence of HSF1 (Q00613 whole entry): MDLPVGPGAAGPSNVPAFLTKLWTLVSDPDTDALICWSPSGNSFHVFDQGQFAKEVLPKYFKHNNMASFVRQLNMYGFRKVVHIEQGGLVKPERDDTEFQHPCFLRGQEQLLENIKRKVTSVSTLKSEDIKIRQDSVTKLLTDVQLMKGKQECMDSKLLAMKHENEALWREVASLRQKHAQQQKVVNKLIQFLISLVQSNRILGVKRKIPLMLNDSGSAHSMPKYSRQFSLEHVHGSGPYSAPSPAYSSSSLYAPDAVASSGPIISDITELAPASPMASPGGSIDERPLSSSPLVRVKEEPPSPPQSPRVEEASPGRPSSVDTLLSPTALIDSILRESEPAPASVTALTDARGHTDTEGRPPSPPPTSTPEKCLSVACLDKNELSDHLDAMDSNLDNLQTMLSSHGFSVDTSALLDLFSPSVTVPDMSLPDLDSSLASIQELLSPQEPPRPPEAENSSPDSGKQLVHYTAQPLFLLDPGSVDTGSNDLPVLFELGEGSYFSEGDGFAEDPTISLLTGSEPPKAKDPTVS
Sequence of ETV5 (P41161 whole entry): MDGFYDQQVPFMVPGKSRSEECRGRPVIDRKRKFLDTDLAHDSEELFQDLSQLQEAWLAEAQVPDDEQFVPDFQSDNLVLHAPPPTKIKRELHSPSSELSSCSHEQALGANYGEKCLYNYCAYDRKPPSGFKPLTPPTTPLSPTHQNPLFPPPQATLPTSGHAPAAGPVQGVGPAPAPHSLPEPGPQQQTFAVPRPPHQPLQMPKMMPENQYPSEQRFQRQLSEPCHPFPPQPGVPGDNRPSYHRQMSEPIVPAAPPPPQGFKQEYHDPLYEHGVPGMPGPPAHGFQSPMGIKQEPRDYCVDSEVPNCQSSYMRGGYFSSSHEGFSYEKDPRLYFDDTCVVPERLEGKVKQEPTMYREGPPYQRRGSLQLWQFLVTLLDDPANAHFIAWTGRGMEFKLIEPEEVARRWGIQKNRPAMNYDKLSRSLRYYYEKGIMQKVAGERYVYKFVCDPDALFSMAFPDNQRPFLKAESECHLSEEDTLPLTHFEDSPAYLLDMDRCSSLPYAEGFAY
Sequence of ETV1 (P50549 whole entry): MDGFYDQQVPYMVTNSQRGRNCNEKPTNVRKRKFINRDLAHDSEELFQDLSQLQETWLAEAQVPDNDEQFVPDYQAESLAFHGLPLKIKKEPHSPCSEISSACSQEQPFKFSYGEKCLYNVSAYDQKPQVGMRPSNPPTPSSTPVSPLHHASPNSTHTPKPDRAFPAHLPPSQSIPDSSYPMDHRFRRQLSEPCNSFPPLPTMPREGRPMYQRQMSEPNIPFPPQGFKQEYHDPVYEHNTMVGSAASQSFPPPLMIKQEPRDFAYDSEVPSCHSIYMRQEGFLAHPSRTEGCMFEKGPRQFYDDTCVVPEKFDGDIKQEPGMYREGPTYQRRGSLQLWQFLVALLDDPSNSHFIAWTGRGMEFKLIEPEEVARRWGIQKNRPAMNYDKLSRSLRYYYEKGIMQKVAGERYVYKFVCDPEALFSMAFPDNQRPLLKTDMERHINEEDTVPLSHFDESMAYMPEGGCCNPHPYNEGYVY

In the case of TAAATC, the binding signal (FEV) was 1.21 fold enrichment (6-mer frequency, TF over GST control), the binding signal (ETV5) was 1.23 fold enrichment (6-mer frequency, TF over GST control) and the binding signal (HSF1) was 1.9 fold enrichment (6-mer frequency, TF over GST control). The binding signal (SPIC) was 1.2 fold enrichment (6-mer frequency, TF over GST control), the binding signal (ELF4) was 1.3 fold enrichment (6-mer frequency, TF over GST control) and the binding signal (ELK4) was 1.27 fold enrichment (6-mer frequency, TF over GST control). The binding signal (ETV2) was 1.12 fold enrichment (6-mer frequency, TF over GST control), the binding signal (ELF3) was 1.2 fold enrichment (6-mer frequency, TF over GST control) and the binding signal (CRX) was 2.81 fold enrichment (6-mer frequency, TF over GST control). For the same sequence, the binding signal (ETV1) was 1.26 fold enrichment (6-mer frequency, TF over GST control), the binding signal (ERF) was 1.24 fold enrichment (6-mer frequency, TF over GST control) and the binding signal (ETV3L) was 1.29 fold enrichment (6-mer frequency, TF over GST control). For the same sequence, the binding signal (ETS2) was 1.33 fold enrichment (6-mer frequency, TF over GST control), the binding signal (SPDEF) was 1.33 fold enrichment (6-mer frequency, TF over GST control) and the binding signal (ETV7) was 1.22 fold enrichment (6-mer frequency, TF over GST control). The binding signal (ELF5) was 1.15 fold enrichment (6-mer frequency, TF over GST control), the binding signal (ETV3) was 1.18 fold enrichment (6-mer frequency, TF over GST control) and the binding signal (ETV6) was 1.29 fold enrichment (6-mer frequency, TF over GST control).

Source: article PMC7862700, “An all-to-all approach to the identification of sequence-specific readers for epigenetic DNA modifications on cytosine”
